Source: PubChem BioAssay
Activity calls are given as the source filed them.

How the values were obtained:
Albumin (Bos taurus) = Albumin (Bos taurus) (UniProt P02769); test: bovine serum albumin binders on microarray, profiling panel, artefact control for SMM control protein annotation, biochemical, small-molecule microarray, Alexa647 label, 635/667 nm fluorescence (AID 1118); conditions: BSA-A647 binding, fluorescence 635 nm, higher = more signal;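 also: score merges 667 nm emission intensity and signal-to-noise per printed compound spot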
Albumin (Bos taurus), sequence (P02769 whole entry, looked up): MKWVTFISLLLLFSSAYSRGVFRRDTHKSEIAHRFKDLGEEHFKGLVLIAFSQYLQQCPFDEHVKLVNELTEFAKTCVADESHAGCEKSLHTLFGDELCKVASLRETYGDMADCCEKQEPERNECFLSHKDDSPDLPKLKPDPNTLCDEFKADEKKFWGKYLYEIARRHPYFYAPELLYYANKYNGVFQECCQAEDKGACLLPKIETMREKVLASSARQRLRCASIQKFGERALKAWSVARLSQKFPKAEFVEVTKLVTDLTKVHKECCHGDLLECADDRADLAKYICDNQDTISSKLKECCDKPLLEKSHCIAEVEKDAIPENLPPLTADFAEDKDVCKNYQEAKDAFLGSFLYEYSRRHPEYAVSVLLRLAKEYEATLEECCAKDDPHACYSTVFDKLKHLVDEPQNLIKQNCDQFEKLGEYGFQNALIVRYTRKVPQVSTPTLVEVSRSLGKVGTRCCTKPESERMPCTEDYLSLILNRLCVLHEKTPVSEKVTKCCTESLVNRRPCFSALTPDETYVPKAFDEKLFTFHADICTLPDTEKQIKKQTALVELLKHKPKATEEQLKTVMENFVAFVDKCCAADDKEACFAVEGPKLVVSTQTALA

[1] = small-molecule microarray binders of probe aXIP, primary screen, biochemical, NeuroSMM set, 635/667 nm fluorescence (AID 1119); conditions: higher = more signal, called active from +8 up or from −8 down;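 also: probe is the protein aXip251-270 applied at 1 µg/mL to compound-printed slides; binding of probe to printed compounds measured as 667 nm fluorescence plus signal to noise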
[2] = small-molecule binders of probe aNOTCH3, primary screen, biochemical, small-molecule microarray, 635/667 nm fluorescence (AID 1120); conditions: higher = more signal;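 also: probe is a biotin-tagged antibody raised against NOTCH3 rather than NOTCH3 protein; score merges spot fluorescence near 667 nm with spot signal to noise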
[3] = small-molecule binders of probe aNOTCH2, primary screen, biochemical, small-molecule microarray, 635/667 nm fluorescence (AID 1121); conditions: higher = more signal;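 also: score merges feature fluorescence read at 667 nm with its signal to noise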
[4] = target: Carbonic anhydrase 2 (Homo sapiens) (UniProt P00918); test: CAII small-molecule binders, profiling panel, biochemical, small-molecule microarray, Alexa647-labelled CAII (AID 1122); conditions: CAII-A647 binding fluorescence, higher = more signal
[5] = COS7 lysate on small-molecule microarray, probe aHis, 635 nm (AID 1123); conditions: COS7 cell lysate, fluorescence, higher = more signal;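 also: z-score combines 667nm fluorescence intensity with signal-to-noise per printed compound spot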
[6] = compound binding in COS7 lysate, probe aLAP1, primary screen, cell lysate, small-molecule microarray (AID 1124); conditions: probe aLAP1, fluorescence, higher = more signal;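 also: lysate comes from COS7 cells expressing LAP1 and is applied at 0.3 µg/mL; score merges spot fluorescence near 667 nm with signal-to-noise over triplicate slides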
Sam68 (KHDRBS1) = test: Sam68 small-molecule binders, primary screen, biochemical, small-molecule microarray, 635 nm fluorescence (AID 1125); conditions: small-molecule microarray binding, higher = more signal;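 also: score merges 667 nm channel intensity with signal to noise over triplicate slides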
[7] = system: Chordin-like protein 2 (CHRDL2); test: CHRDL2 small-molecule binders, primary screen, biochemical, small-molecule microarray, 635 nm fluorescence (AID 1126); conditions: small-molecule microarray binding, fluorescence 635 nm; higher = more signal;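 also: printed compound slides probed with Chrdl2 protein at 4 µg/mL for 1 h at 4 C; score merges 667 nm emission intensity with signal to noise over three replicate slides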
[8] = target: Concanavalin-A (Canavalia ensiformis) (UniProt P02866); test: ConA small-molecule binders, primary screen, artefact control for SMM control protein annotation, biochemical, small-molecule microarray, Alexa647 label, 635 nm (AID 1127); conditions: ConA-A647 binding fluorescence, higher = more signal;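 also: z combines 667 nm emission intensity with signal-to-noise across three replicate slides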
Concanavalin-A (Canavalia ensiformis), sequence (P02866 whole entry, looked up): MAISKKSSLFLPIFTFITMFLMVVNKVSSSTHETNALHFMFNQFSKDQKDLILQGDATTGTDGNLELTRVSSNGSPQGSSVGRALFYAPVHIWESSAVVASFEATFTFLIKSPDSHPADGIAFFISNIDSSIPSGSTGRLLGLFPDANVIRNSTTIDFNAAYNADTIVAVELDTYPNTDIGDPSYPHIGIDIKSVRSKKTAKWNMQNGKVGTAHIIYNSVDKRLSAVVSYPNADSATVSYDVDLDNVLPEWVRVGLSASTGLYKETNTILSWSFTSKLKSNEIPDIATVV

[9] = anti-His antibody binders, primary screen, artefact control for SMM control protein annotation, biochemical, small-molecule microarray, 635 nm fluorescence (AID 1128); conditions: anti-His Alexa647 antibody binding, higher = more signal;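 also: score merges feature fluorescence with signal-to-noise for each printed compound spot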
[10] = system: Human papillomavirus type 1a E7 protein (residues 1-88); test: HPV1a E7 small-molecule binders, primary screen, biochemical, small-molecule microarray, residues 1-88, 635 nm (AID 1129); conditions: small-molecule microarray binding, fluorescence 635 nm; higher = more signal
[11] = target: Focal adhesion kinase 1 (Homo sapiens) (UniProt Q05397); test: small-molecule microarray binders of FAK, primary screen, biochemical, 635/667 nm fluorescence, BSA, DTT (AID 1130); conditions: PTK2 binding, 635 nm fluorescence, higher = more signal;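 also: composite of spot emission at 667 nm and signal to noise over triplicate slides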
Focal adhesion kinase 1 (Homo sapiens), sequence (Q05397 whole entry, looked up): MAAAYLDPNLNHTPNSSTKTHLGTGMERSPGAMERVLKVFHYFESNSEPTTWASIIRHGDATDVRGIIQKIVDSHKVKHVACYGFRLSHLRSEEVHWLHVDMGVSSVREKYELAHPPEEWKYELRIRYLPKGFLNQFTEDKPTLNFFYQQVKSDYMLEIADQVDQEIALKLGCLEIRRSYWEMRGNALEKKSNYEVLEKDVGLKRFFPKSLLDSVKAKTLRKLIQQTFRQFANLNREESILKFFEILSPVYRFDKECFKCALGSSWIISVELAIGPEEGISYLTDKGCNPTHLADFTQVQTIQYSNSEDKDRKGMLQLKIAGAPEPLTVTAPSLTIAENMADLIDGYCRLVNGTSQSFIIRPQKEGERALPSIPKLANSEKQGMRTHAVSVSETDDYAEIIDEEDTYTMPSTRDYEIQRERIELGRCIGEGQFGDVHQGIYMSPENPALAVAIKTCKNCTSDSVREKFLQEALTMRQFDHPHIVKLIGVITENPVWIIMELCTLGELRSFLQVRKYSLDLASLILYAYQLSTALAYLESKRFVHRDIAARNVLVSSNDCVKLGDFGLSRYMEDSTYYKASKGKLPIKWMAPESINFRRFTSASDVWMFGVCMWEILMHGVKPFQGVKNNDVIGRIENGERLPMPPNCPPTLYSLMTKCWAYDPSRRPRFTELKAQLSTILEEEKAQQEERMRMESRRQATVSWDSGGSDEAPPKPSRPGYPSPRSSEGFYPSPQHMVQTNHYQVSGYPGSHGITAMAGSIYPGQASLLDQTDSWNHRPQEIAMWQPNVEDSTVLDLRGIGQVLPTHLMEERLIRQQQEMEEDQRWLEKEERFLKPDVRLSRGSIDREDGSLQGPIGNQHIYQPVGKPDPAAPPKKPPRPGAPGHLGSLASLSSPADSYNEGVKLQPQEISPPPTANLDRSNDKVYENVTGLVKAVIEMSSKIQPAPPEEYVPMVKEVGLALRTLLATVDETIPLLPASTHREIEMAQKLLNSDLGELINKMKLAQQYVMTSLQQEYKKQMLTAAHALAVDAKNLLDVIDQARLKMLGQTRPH

[12] = system: Fibrinogen (Alexa647-labelled); test: fibrinogen binders on compound microarrays, profiling panel, artefact control for SMM control-protein annotation, biochemical, small-molecule microarray, 635/667 nm fluorescence (AID 1131); conditions: fibrinogen-A647 binding fluorescence, higher = more signal;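 also: z-score merges 667 nm fluorescence with per-spot signal-to-noise over triplicate slides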
[13] = target: Follistatin (Homo sapiens) (UniProt P19883); test: follistatin binders on small-molecule microarrays, primary screen, biochemical, small-molecule microarray, 635/667 nm fluorescence (AID 1132); conditions: FST binding, 635 nm fluorescence, higher = more signal
Follistatin (Homo sapiens), sequence (P19883 whole entry, looked up): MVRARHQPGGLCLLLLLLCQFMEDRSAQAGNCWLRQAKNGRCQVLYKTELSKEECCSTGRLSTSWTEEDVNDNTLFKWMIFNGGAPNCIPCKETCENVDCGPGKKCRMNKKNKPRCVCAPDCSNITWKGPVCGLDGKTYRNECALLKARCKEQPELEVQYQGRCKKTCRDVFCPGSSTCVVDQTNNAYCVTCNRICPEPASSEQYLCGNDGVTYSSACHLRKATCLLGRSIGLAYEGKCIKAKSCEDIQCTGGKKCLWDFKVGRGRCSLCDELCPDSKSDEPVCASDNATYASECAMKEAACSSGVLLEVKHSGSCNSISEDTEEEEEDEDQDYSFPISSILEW

[14] = target: Fibroblast growth factor 2 (Homo sapiens) (UniProt P09038); test: FGF2 binders on small-molecule microarrays, primary screen, biochemical, small-molecule microarray, 635/667 nm fluorescence (AID 1133); conditions: small-molecule microarray binding, FGF2, fluorescence 635/667; higher = more signal
Fibroblast growth factor 2 (Homo sapiens), sequence (P09038 whole entry, looked up): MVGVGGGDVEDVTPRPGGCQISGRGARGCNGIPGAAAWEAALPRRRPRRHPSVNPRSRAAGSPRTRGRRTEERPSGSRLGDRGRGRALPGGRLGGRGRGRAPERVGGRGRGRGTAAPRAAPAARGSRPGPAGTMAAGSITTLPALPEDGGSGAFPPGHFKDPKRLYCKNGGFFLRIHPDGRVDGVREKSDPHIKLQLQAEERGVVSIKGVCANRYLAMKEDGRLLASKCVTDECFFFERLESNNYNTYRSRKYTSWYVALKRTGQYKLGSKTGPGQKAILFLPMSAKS

[15] = mitochondrial membrane potential change in A549 cells, profiling panel, cell-based, JC-1 fluorescence, basal, 24 h, 100 nL (AID 1138); conditions: higher = more signal;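 also: A549 lung adenocarcinoma cells under basal conditions with no added stimulus; test concentration not given here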
Lefty1 = Lefty1 binders on small-molecule microarrays, primary screen, biochemical, small-molecule microarray, 635/667 nm fluorescence (AID 1139); conditions: small-molecule microarray binding, fluorescence 635/667; higher = more signal
[16] = system: wheat germ agglutinin (Triticum aestivum), Alexa647-labelled; test: wheat germ agglutinin binders on compound microarrays, profiling panel, artefact control for SMM control-protein annotation, biochemical, small-molecule microarray, 635/667 nm fluorescence (AID 1140); conditions: WGA-A647 binding, 635 nm fluorescence, higher = more signal;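 also: score merges 667 nm feature emission with signal to noise over triplicate slides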
[17] = target: Luciferin 4-monooxygenase (Photinus pyralis) (UniProt P08659); test: firefly luciferase enzyme inhibitors, primary screen, biochemical, luminescence, purified enzyme, 2006 set (AID 1141); conditions: SteadyGlo luminescence, 30 min, higher = more signal, called active from +8 up or from −8 down;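 also: cell-free assay with purified firefly luciferase at 100 ng per well in PBS; test concentration not given here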
Luciferin 4-monooxygenase (Photinus pyralis), sequence (P08659 whole entry, looked up): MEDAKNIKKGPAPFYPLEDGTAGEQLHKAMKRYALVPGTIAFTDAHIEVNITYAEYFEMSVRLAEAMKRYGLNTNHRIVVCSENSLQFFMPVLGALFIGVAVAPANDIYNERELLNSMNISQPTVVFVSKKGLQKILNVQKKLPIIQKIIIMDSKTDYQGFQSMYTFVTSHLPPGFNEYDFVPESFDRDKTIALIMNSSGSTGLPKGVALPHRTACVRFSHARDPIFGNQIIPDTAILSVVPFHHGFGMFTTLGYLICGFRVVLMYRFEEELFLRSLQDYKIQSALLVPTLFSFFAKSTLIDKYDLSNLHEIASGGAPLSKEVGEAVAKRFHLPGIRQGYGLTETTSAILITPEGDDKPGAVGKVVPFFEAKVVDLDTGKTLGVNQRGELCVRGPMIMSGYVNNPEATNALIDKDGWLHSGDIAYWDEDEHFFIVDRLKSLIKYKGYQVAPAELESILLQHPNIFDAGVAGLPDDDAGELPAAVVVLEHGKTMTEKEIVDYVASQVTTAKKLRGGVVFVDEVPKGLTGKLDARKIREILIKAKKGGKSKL

Compound	composite z-score (Albumin (Bos taurus))	composite Z-score [1]	composite z-score [2]	composite z-score [3]	composite z-score [4]	composite z-score [5]	composite z-score [6]	composite z-score (Sam68 (KHDRBS1))	composite z-score [7]	composite z-score [8]	composite z-score [9]	composite z-score [10]	composite z-score [11]	composite z-score [12]	composite z-score [13]	composite z-score [14]	z-score [15]	composite z-score (Lefty1)	composite z-score [16]	z-score [17]
C=CC[C@H](O)c1ccc(O)c2ccccc12	-0.491	0.579 (inactive)	0.037	-0.0904	0.421	1.63	0.0233	1.06	1.4	0.79	1.02	0.604	0.126	0.24	1.4	1.49	-0.0561	1.26	0.742	-2.47 (inactive)
C=CCNC(=O)[C@H]1[C@@H]2C(=O)O[C@@H](c3ccccc3)[C@@H](c3ccccc3)N2[C@@H](c2ccc(O)cc2)[C@]12C(=O)Nc1ccccc12	-0.118	-0.139 (inactive)	-0.278	-0.0681	0.331	0.45	0.219	1.07	-0.21	0.872	0.809	0.642	-0.176	0.13	0.719	0.757	0.914	-0.319	-0.496	-1.57 (inactive)
CC(CO)N1C(=O)[C@@H]2[C@H]3C(=O)OCC=C[C@H]3OC23C=CCN(c2ccc4ccccc4c2)C(=O)[C@@H]13 (stereo not given in full)	0.876	0.0987 (inactive)	-0.381	-0.132	0.324	-0.312	-0.139	-0.892	-1.66	-0.387	-0.786	-1.21	0.204	-1.83	-2.31	-1.55	0.599	-2.07	-0.515	-0.0768 (inactive)
COC(=O)C(CC#Cc1ccc2c(c1)[C@]1(C(=O)N2)[C@H](c2ccc(OCCO)cc2)N2[C@H](c3ccccc3)[C@H](c3ccccc3)OC(=O)[C@H]2[C@@H]1C(N)=O)C(=O)OC	0.734	-0.0003 (inactive)	-0.209	-0.136	0.389	2.2	0.431	1.06	-0.907	1.14	2.32	1.21	0.307	0.858	0.0592	-0.379	-0.616	-0.269	0.397	-1.38 (inactive)
C=C[C@H](OC)[C@@H](O)c1ccc(OC)c(O)c1	0.985	-0.272 (inactive)	-0.557	-0.19	0.145	-0.651	-0.0037	-2.47	-1.01	-1.9	-0.495	-1.4	-0.833	-1.99	-0.857	0.598	0.793	-1.82	-0.609	-1.1 (inactive)
O=C1O[C@@H](c2ccccc2)[C@@H](c2ccccc2)N2[C@@H](c3ccccc3OCCO)[C@]3(C(=O)Nc4ccc(C#CC5(O)CCCCCC5)cc43)[C@@H](C(=O)N3CCCCCCC3)[C@H]12	-0.411	9.73 (active)	2.33	1.21	1.06	5.19	1.41	1.33	1.69	0.93	2.72	1.27	4.12	0.89	1.58	0.718	-1.1	1.99	1.67	-0.37 (inactive)
COc1ccc(-c2cc3c(c(CCc4ccccc4)n2)[Si](C(C)C)(C(C)C)O[C@H]3c2ccccc2)cn1	-0.425	-0.161 (inactive)	-0.0221	-0.162	-0.299	-0.405	0.0028	-0.605	-0.315	0.571	-0.0334	-0.547	0.16	0.285	0.432	0.0958	0.412	0.169	0.0926	-0.315 (inactive)
CC1C2C(CCCO)=CC(C3C(=O)N(C(N)=O)C(=O)C23)N1Cc1cccc(OC(F)(F)F)c1 (stereo not given)	1	0.649 (inactive)	-0.068	-0.114	0.699	1.22	0.147	1.33	0.0627	-0.0715	0.632	1.11	0.314	0.646	0.0794	0.438	-0.341	0.216	0.576	-0.0224 (inactive)
[N-]=[N+]=Nc1ccccc1C[C@@]1(C(=O)NCC(O)CO)N=C(c2ccc(OCCCO)cc2)O[C@@H]1c1ccccc1N=[N+]=[N-] (stereo not given in full)	0.874	-0.213 (inactive)	0.204	0.0124	0.78	2.25	1.26	1.12	-0.802	0.902	1.85	1.18	1.03	0.79	0.14	-0.491	-2.28	-0.19	1.13	-4.27 (inactive)
CC(C)C[C@H]1NC(=O)CNC(=O)[C@@]23C(=O)N[C@@H](Cc4ccccc4)C2[C@H](C)[C@@]2(C)O[C@H]2C3/C=C/C/C=C\CNC1=O (stereo not given in full)	0.591	-0.0443 (inactive)	-0.0984	-0.133	0.392	0.677	0.248	0.258	0.599	0.0947	0.0845	0.0956	-0.419	-0.304	0.67	0.0369	-0.0605	0.438	0.813	0.151 (inactive)
COCCOC(=O)N1C(=O)[C@@]2(c3cc(C#CCNC(N)=O)ccc31)[C@H](c1ccc(O)cc1)N1[C@H](c3ccccc3)[C@H](c3ccccc3)OC(=O)[C@H]1[C@@H]2C(=O)N1CCc2cc(OC)c(OC)cc2C1	0.397	0.443 (inactive)	0.0962	-0.0928	0.414	0.781	-0.0347	1.21	0.431	0.764	1.24	1.11	1.33	0.336	1.36	0.636	-0.683	0.8	0.815	-1.45 (inactive)
